Screening results deposited in PubChem BioAssay by National Center for Advancing Translational Sciences (NCATS).
This is a sample that favours compounds with a hit; in the whole collection about 6.5% have one here.
HepG2 tox: qHTS for Inhibitors of TGF-b: Cytotox Counterscreen; HepG2 CAGA-GFP viability, ATP luminescence, 18 h; Potency, µM (doses to about 46.1 µM), for inactives: at the highest dose activity change, negative = cytotoxicity, usual class: cytotoxic; actives 0.76% (n = 410,000); AID 588856, 2011; further: potency means the concentration at half of the fitted maximal effect
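CellTiter-Glo luminescence gave cytotoxicity after 18 hours at 37 degrees C. The cells were HepG2 CAGA-GFP in 1% FBS DMEM, stimulated with 500 pg/mL TGF-beta after compound addition. %Activity was normalised to no-cell wells (complete cell-killing) and DMSO (no toxicity), and curves were fitted and classified.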
HT1080 IDH1KD tx: qHTS for induction of synthetic lethality in tumor cells producing 2HG: qHTS for the HT-1080-IDH1KD cell line; actives 2% (n = 360,000); HT-1080 IDH1 knockdown viability, ATP luminescence, 48 h; AID 686971, 2013; Potency, µM (doses to about 46.1 µM), for inactives: at the top dose activity, negative = toxicity, actives largely listed as cytotoxic;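 further: potency means the concentration at half of the fitted maximal effect; 0% = DMSO wells and -100% = cell-free medium wells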
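CellTiter-Glo luminescence after 48 h compound exposure at 37 degrees C of IDH1-knockdown HT-1080 cells in 5% FBS RPMI. %Activity scaled between DMSO wells and cell-free media wells, with curves fitted and assigned curve classes.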
Giardia kill: Small Molecules that selectively kill Giardia lamblia: qHTS. actives 0.15% (n = 340,000). AID 540267, 2011. activity change, % at 7.66 µM, hits read low. Giardia lamblia trophozoite viability; in the data active means activity change below about -80%; inconclusive means between about -30% and that limit;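 further: parasites exposed to compound for two days anaerobically before the ATP read; on the % scale 0 is the no-effect control and ±100 the full control effect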
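Viability, read as ATP luminescence: trophozoites at 100 cells/well, compound added, 48 hrs anaerobic at 37 deg C, then 15-30 min room-temperature development before reading.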
HT1080NT lethal: qHTS for induction of synthetic lethality in tumor cells producing 2HG: qHTS for the HT-1080-NT fibrosarcoma cell line. actives 1.6% (n = 360,000). HT-1080-NT fibrosarcoma viability, CellTiter-Glo ATP luminescence, 48 h. Potency, µM (top dose mostly 46.1 µM), without a hit: at the top dose activity, negative = less viability, most hits filed as cytotoxic;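 further: NT is the 2HG producing partner of a matched IDH1 knockdown line; potency means the concentration at half of the fitted maximal effect; 0% = DMSO-treated cells and -100% = media-only wells without cells; nearly all actives have a fitted effect of over 55% in size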
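Luminescent CellTiter-Glo readout after 48 hours of compound exposure at 37 degrees C defined viability of HT-1080-NT cells. Activity was normalized to DMSO wells and cell-free media wells; concentration-response curves were fitted and assigned curve classes.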
TGFb inhibitor: qHTS for Inhibitors of TGF-b; HepG2 CAGA-GFP TGF-b/SMAD3 reporter, GFP fluorescence, 18 h; TGF-beta stimulated, 500 pg/mL final; Potency, µM (doses to about 46.1 µM), without a hit: at the highest dose activity, negative = inhibition, hits mostly inhibitors; actives 1.2% (n = 410,000); AID 588855, 2011; further: potency means the concentration at half of the fitted maximal effect; on the % scale 0 is the no-effect control and ±100 the full control effect; nearly all actives have a fitted effect of over 65% in size
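HEPG2 CAGA-GFP reporter cells (1000/well, DMEM with 1% FBS) received compounds, then recombinant TGF-beta at 500 pg/mL final for 18 hours at 37 degrees C. Per-cell GFP summed per well was normalised to unstimulated and stimulated DMSO controls before curve fitting.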
IL-1B inflam inh: qHTS for Inhibitors of Inflammasome Signaling: IL-1-beta AlphaLISA Primary Screen; THP-1 LPS/ATP IL-1B secretion, AlphaLISA, 16 h; stronger effect = lower value; activity change, % at 57.5 µM; actives 4.7% (n = 360,000); AID 743279, 2014; in the data active means activity change below about -50%; inconclusive means mostly about -30% to -49%; further: on the % scale 0 is the no-effect control and ±100 the full control effect
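Secreted IL-1B measured by AlphaLISA bead assay after 16 h compound exposure of THP-1 cells; compounds (final up to 57.5 uM) added 1 h before LPS (250 ng/mL) and ATP (1.25 mM) stimulation; lower signal means less secretion.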
* hit, by the source's call; [ ] = another dose, or the depositor's remark. Unless noted, the call rests on the fitted dose curve; in most records, active means well fitted curve in the direction sought with a large enough effect; inconclusive means small, poorly fitted or top-dose-only effect, or another doubt; inactive means no such curve, though single readings can be large; an effect the other way counts as inactive or inconclusive.

`CCN(Cc1ccccc1)c1ccc(/C=N/N=C(N)N)cc1` gave HepG2 tox -81%, HT1080 IDH1KD tx inconclusive, Giardia kill -9, HT1080NT lethal 18µM*, TGFb inhibitor inconclusive and IL-1B inflam inh -100*.
For CCC1([N+](=O)[O-])COC(C=Cc2ccccc2)OC1 (stereo not drawn) the results were HepG2 tox -4%, HT1080 IDH1KD tx 0%, Giardia kill -6, HT1080NT lethal -1%, TGFb inhibitor -1% and IL-1B inflam inh -19.
Screening N#C/C(=C/c1ccc(N2CCOCC2)o1)c1ccc(Cl)cc1 returned HepG2 tox -60%, HT1080 IDH1KD tx 3.5µM*, Giardia kill 7, HT1080NT lethal 6.3µM*, TGFb inhibitor 58% and IL-1B inflam inh -78*.
For Cc1ccnc(NC(=O)c2ccc([N+](=O)[O-])o2)c1 the results were HepG2 tox -63%, HT1080 IDH1KD tx -24%, Giardia kill inconclusive, HT1080NT lethal inconclusive and TGFb inhibitor inconclusive.
`CC(=O)Nc1ccc(S(=O)(=O)NCCC(=O)OCc2ccccc2F)cc1` gave HepG2 tox 9%, HT1080 IDH1KD tx 4%, Giardia kill -5, HT1080NT lethal 1%[9.24 µM], TGFb inhibitor 20% and IL-1B inflam inh -26.
For Cn1c(=O)c(=O)n(C)c2cc([N+](=O)[O-])c([N+](=O)[O-])cc21 the results were HepG2 tox -1%, HT1080 IDH1KD tx inconclusive, Giardia kill 0, HT1080NT lethal inconclusive, TGFb inhibitor -2% and IL-1B inflam inh -101*.
For CCOC(=O)C1(Cc2cccc(OC)c2)CCN(CC=C(C)C)CC1 the results were HepG2 tox -18%, HT1080 IDH1KD tx 7%, Giardia kill -4, HT1080NT lethal -2%, TGFb inhibitor -3% and IL-1B inflam inh -13.
For CCCCCCCCCCC[N+](C)(C)CC/C=C1/c2ccccc2Sc2ccc(Cl)cc21 the results were HepG2 tox 20µM*, HT1080 IDH1KD tx inconclusive, Giardia kill 2, HT1080NT lethal inconclusive, TGFb inhibitor inconclusive and IL-1B inflam inh -67*.
Screening C=CCc1ccccc1OCC(O)CNC(C)C (stereo not drawn) returned HepG2 tox 1%, HT1080 IDH1KD tx 4%, Giardia kill -7, HT1080NT lethal -16%, TGFb inhibitor -2% and IL-1B inflam inh -70*.
For COc1ccc(/C=N/NC(=O)c2cccnc2)cc1CN1CCc2cc(OC)c(OC)cc2C1C (stereo not drawn) the results were HepG2 tox -2%, HT1080 IDH1KD tx -12%, Giardia kill 15, HT1080NT lethal -13%, TGFb inhibitor inconclusive and IL-1B inflam inh 50.
Screening CCOC(=O)C1=C(COC(=O)c2ccc(Cl)c(S(=O)(=O)N3CCOCC3)c2)NC(=O)NC1C (stereo not drawn) returned HepG2 tox -16%, HT1080 IDH1KD tx -6%, Giardia kill 25, HT1080NT lethal -6%, TGFb inhibitor -9% and IL-1B inflam inh -2.
O=C(CSc1ncc(-c2ccccc2)[nH]1)Nc1ccc(Cl)cc1 was read as HepG2 tox -64% and TGFb inhibitor inconclusive.
`COc1ccc(/C=N\NC(=O)c2ccccc2Br)cc1COc1ccccc1` gave HepG2 tox -57%, HT1080 IDH1KD tx inconclusive, Giardia kill 8, HT1080NT lethal inconclusive, TGFb inhibitor inconclusive and IL-1B inflam inh -14.
`CCC(C)(C)n1nnnc1C(c1cc2ccc(OC)cc2[nH]c1=O)N1CCc2ccccc21` (stereo not drawn) gave HepG2 tox -1%, HT1080 IDH1KD tx 11µM*, Giardia kill 6, HT1080NT lethal inconclusive, TGFb inhibitor inconclusive and IL-1B inflam inh -14.
